About 83,000 compounds went through this panel and 20% of them were active in at least one assay; those are over-represented in the sample as a whole.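 Activity criterion: percent growth below 10, measured after cells in 96-well plates were exposed to a single compound concentration for 48 hours.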 Values without a mark were called inactive. Active and inactive are the calls of the source.
test system: HL-60(TB) leukemia; assay: NCI-60 one-dose screen, 48 h (100 = growth as untreated, 0 = no growth, -100 = all killed); conditions: 10 µM unless noted

Compound | growth
O=C1CC[C@@H]2CCCC[C@@H]2C1 | 110%
Nc1c(C(=O)Nc2c(Cl)cccc2Cl)sc2nc3c(cc12)CCCC3 | 35%
O=C(Nc1ccccc1)P(=O)(O)c1ccccc1 | 92.2%
CCn1c(Sc2nnc(Nc3ccccc3)s2)nc2c1c(=O)n(C)c(=O)n2C | 113%
Cc1cc(N(CCOS(C)(=O)=O)CCOS(C)(=O)=O)ccc1C=Nc1ccc(-c2nc(Cc3ccccc3)sc2C)cc1 | 4.95% (active)
CC(=O)c1c(C)[nH]c(-c2nc3ccc(N4CCN(C)CC4)cc3[nH]2)c1-c1ccccc1 | 4.85% (active)
c1ccc(-c2nc3ccccc3[nH]2)c(OCCCCCOc2ccccc2-c2nc3ccccc3[nH]2)c1 | 22%
Cc1ccc(CNc2ccc3nc(CCC4CCCCC4)[nH]c3c2)cc1 | 14.8%
Cc1ccc(C(=O)N(CCCN)[C@@H](c2nc3cc(Cl)ccc3c(=O)n2Cc2ccccc2)C(C)C)cc1 | -58.3% (active)
Clc1cc(Cl)cc(Nc2ccc3c(OCCCN4CCOCC4)cccc3n2)c1 | 50.5%
N#C/C(=C\c1ccc(-c2ccc(Cl)c(Cl)c2)o1)c1nc(-c2ccco2)cs1 | 103%
O=C1Nc2ccc(Br)cc2C12CC(c1ccccc1)=NN2 (stereo not given) | -4.96% (active)
O=C(O)c1ccc(-c2ccc(/C=N/Nc3nc(Nc4ccccc4)nc(N4CCCCC4)n3)o2)cc1 | 66.4%
CCCCCCNc1nc(NCCCCCC)c2[nH]c(NCCCCCC)nc2n1 | -60.2% (active)
N#Cc1c(-c2ccccc2)cc(-c2ccccc2)n(CCCC(=O)NO)c1=O | 10.2%
Cc1ccncc1C(N)=O | -80.7% (active)
O=S(=O)(NCCCNc1cc(-c2cn(-c3ccccc3)nc2-c2cccc(O)c2)ccn1)c1ccc(Br)cc1 | -13.1% (active)
CCC1C(=O)COC1=O (stereo not given) | 96.9%
O=C(CSc1nc2ccccc2[nH]1)c1ccc(N2CCOCC2)cc1 | 113%
O=C(c1cccs1)c1ccccc1Cc1ccccc1 | 98.8%

Compound | growth
Brc1ccc([I+]c2ccc(Br)cc2)cc1 | -25.6% (active)
NC(=N\N=C/c1ccc(Cl)cc1Cl)/C(N)=N\N=C/c1ccc(Cl)cc1Cl | 79.7%
CCN(CC)S(=O)(=O)c1ccc(O)c(NC(=O)c2[nH]c(C)c(C(C)=O)c2CCc2ccc(Cl)cc2)c1 | 39.6%
O=C1CCCN1C1CCN(Cc2cc3ccccc3[nH]c2=O)c2ccccc21 (stereo not given) | 95.6%
COc1ccc(C2=Nc3c(N)nc(N)nc3NC(c3cccc(Nc4ccnc5cc(C(F)(F)F)ccc45)c3)C2)cc1 (stereo not given) | 81.6%
COC(=O)c1c2c(n3ccc(C)cc13)C(=O)c1ccccc1C2=O | 57.6%
CC(=O)Oc1c(Cl)cccc1-c1ccccc1 | 99.6%
CCCCCCN(C)Cc1ccc(OCCOc2ccc(CN(C)CCCCCC)cc2)cc1 | -43.4% (active)
N#CC(C#N)N=Nc1cc(Cl)ccc1Cl | 85.2%
CSc1nc(-c2cccc(NC(=O)CCl)c2)c(C#N)c(=O)n1C | -22.1% (active)
COc1ccc(CCN2C(=O)C(C)(C)SC2=S)cc1OC | 106%
CCN1C(=O)/C(=c2\sc3n(c2=O)NC2C(N=3)N(CC)C(=O)N2CC)c2ccccc21 (stereo not given) | -4.75% (active)
Cc1cc2cc3cc(C)c(N(C)C)cc3nc2cc1N(C)C | 47.5%
COc1cc(/C=C/C(=O)c2c(-c3ccc(Cl)cc3)nc3sc(C)nn23)cc(OC)c1OC | 50.6%
COc1nc2c(c(=O)n1C)N=C1c3ccccc3C(=O)C1C(c1ccccc1)N2 (stereo not given) | 112%
Nc1nc(Br)nc2c1ncn2C1CC(O)C(CO)O1 (stereo not given) | 46%
Cc1cc(-c2ccc(N=Nc3c(S(=O)(=O)O)cc4cc(S(=O)(=O)O)cc(N)c4c3O)c(C)c2)ccc1N=Nc1cc(S(=O)(=O)O)c2ccccc2c1O | 98.7%
O=C/C=C/c1ccc([N+](=O)[O-])cc1Cl | 82.6%
CCCCn1c(=O)c(-c2cc(-c3ccc(Cl)cc3)nc(-c3ccc(Cl)cc3)c2)cc2cc(Cl)ccc21 | 100%
O=C(/C=C/c1ccc(Cl)cc1)c1ccc(Nc2nc(NCCO)nc(N3CCOCC3)n2)cc1 | 99%

Reference: PubChem BioAssay (NCI)
